Experimental findings from PubChem BioAssay AID1347076 (National Center for Advancing Translational Sciences (NCATS), 2019) are described below.

Structures are written as SMILES. Screen size: about 400,000 compounds; about 13,000 (3.2%) were called active. Inconclusive results (about 18%) are left out. The call rests on the fitted dose curve; in most records, active means well fitted cell-killing curve with a large enough effect; inconclusive means small, poorly fitted or top-dose-only effect, or effect the other way; inactive means flat fitted curve, though single readings scatter. This excerpt belongs to a sample that is enriched for actives.
On the % scale 0 is the no-effect control and ±100 the full control effect; potency means the concentration at half of the fitted maximal effect.

This experiment can be described thus: qHTS assay for MDR1-selective chemotherapeutics: Primary screen using the drug-selected MDR subline cells KB-V1. Further: nearly all actives have a fitted effect of over 60% in size. The settings on record: KB-V1 MDR cells viability, CellTiter-Glo, 72 h; series mostly up to 46.1 µM; activity change, negative = cytotoxicity: at the top concentration. The procedure, abridged:
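Cytotoxicity via CellTiter-Glo luminescence after 72 h compound exposure at 37 degrees C. Cells: drug-selected KB-V1 line, DMEM phenol-red free plus 10% FBS. Compounds tested at multiple concentrations; normalized data fitted to concentration-effect curves.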
In general terms: qHTS replaces the single test concentration by a dilution series.
For `COc1ccc(NS(=O)(=O)c2cc(NC(=O)c3ccc(S(=O)(=O)N(C)C)cc3)ccc2N2CCOCC2)cc1`, the “activity change, negative = cytotoxicity” value is 7.71% (inactive).
For `COc1cccc(-c2cnc3c(NC(C)=O)cc(-c4cccc(NC(C)=O)c4)cn23)c1`, the “activity change, negative = cytotoxicity” value is 3.14% (inactive).
For the compound `CCN(CC)S(=O)(=O)c1ccc2c(c1)c(=O)c(C(=O)N1CCN(c3cccc(Cl)c3)CC1)cn2C`, the “activity change, negative = cytotoxicity” value was 21.8% (inactive).
The same measure, in the same setting: the figure for `O=C(NCCN1CCOCC1)C1CCN(S(=O)(=O)c2ccccc2)CC1` is 1.81% (inactive).
Regarding `CCn1nc(C)c(/C=N/NC(=O)Cc2ccc(Cl)cc2)c1C`, the “activity change, negative = cytotoxicity” value was 14.2% (inactive).
Take `O=C1NC[C@H](CCCCN2C[C@H](Cc3ccc(O)cc3)N(CCc3ccccc3)C(=O)C2=O)N(CCc2ccccc2)C1=O`: the “activity change, negative = cytotoxicity” value was 1.54% (inactive).
The same measure, in the same setting: the figure for `Cc1ccc(Cl)cc1-n1ncc2c(N3CCC(C(N)=O)CC3)ncnc21` is 0% (inactive); for `CC(OC(=O)c1ccc(NC(=O)CC#N)cc1)C(=O)Nc1ccc(S(=O)(=O)N2CCCC2)cc1` (stereo not drawn) it is -7.06% (inactive); for `COc1ccc(C(=O)N2CCCCC2c2cc(C(=O)Nc3ccc(F)c(Cl)c3)no2)cc1` (stereo not drawn) it is -11.6% (inactive).
Still for that read-out and setting: next, `Cc1cc(C(=O)N/N=C\C(Br)=C\c2ccccc2)c(C)o1`: -3.75% (inactive).
In the case of `CCCNC(=O)C1(C)CCN(C(=O)c2ccc(F)cc2Cl)C1` (stereo not drawn), the “activity change, negative = cytotoxicity” value is 4.08% (inactive).
For `COc1ccccc1CNC(=O)CCn1c(=O)sc2ccccc21`, the “activity change, negative = cytotoxicity” value is -7.38% (inactive).
The same measure, in the same setting: the figure for `Cc1ccccc1N1CCN(CC(=O)NCc2ccc(Cl)cc2)CC1` is -0.77% (inactive).
`Nc1nc(NCCCN2CCOCC2)nc(Nc2ccccc2)c1[N+](=O)[O-]`: the Potency is 23.1 µM (active).
Take `ClC/C=C/C[n+]1ccccc1Cl`: the “activity change, negative = cytotoxicity” value is -11.5% (inactive).
For the compound `O=C(CCC1CCCN(C(=O)Cc2ccc(F)cc2)C1)N1CCN(c2ccccn2)CC1` (stereo not drawn), the Potency was 16.4 µM (active).
For `COC(=O)c1ccc(NC(=O)c2cc(Cl)ccc2OC)cc1`, the “activity change, negative = cytotoxicity” value was 19.9% (inactive).
Regarding `Cc1cc(Cl)ccc1NC(=O)Cc1ccc(NC(=O)N2CCCCc3ccccc32)cc1`, the “activity change, negative = cytotoxicity” value is 5.96% (inactive).
Regarding `CCOc1cccc2c1N[C@@H](c1ccc(C(=O)O)cc1)[C@H]1CC=C[C@@H]21`, the “activity change, negative = cytotoxicity” value was 17.3% (inactive).
With `CSc1n[nH]c(-c2ccco2)n1`, the “activity change, negative = cytotoxicity” value was -8.81% (inactive).
For `CC(=O)NC(=S)NNC(=O)c1ccc(Br)cc1`, the “activity change, negative = cytotoxicity” value was -2.46% (inactive).
The same measure, in the same setting: next, `CCN(Cc1ccncc1)C(=S)Nc1ccccc1C`: 12.6% (inactive); `CC(C)CNS(=O)(=O)c1ccc(CCC(=O)NCc2ccc(Cl)cc2)cc1`: -5.32% (inactive).
`CCCCC(=O)N(C)c1c(CC)nc2c(OCc3ccc(Cl)cc3Cl)cccn12`: the Potency is 16.4 µM (active).
Take `Cc1ccc2[nH]c(=O)c(CN(CCCN(C)C)C(=O)Nc3cccc(Cl)c3)cc2c1`: the Potency is 18.4 µM (active).
On to `CC(C)CC(=O)Nc1cc(C(F)(F)F)ccc1N1CCOCC1`, for which the “activity change, negative = cytotoxicity” value was -6.92% (inactive).
In the case of `CC1(C)CC(=O)c2cc(C(=O)NCc3ccccc3)c(=O)[nH]c2C1`, the “activity change, negative = cytotoxicity” value is 20.8% (inactive).
The same measure, in the same setting: the figure for `O=C(CN1c2ccccc2S(=O)(=O)c2ccccc21)Nc1cccc(C(F)(F)F)c1` is -7.05% (inactive).
`COc1ccc(NC(=O)CSc2nc(NS(=O)(=O)c3ccc(C)cc3)cc(=O)[nH]2)cc1`: the Potency is 3.66 µM (active).
For the compound `CC(C)c1ccc(CC(=O)N2CCC2(C)C(=O)NS(=O)(=O)c2ccc(C(C)(C)C)cc2)cc1` (stereo not drawn), the “activity change, negative = cytotoxicity” value is 5.43% (inactive).
Still for that read-out and setting: the figure for `Cc1ccc2nc(CN3CCN(S(=O)(=O)c4ccc(C)c(C)c4)CC3)oc2c1` is 15% (inactive); for `CN(c1ccccc1)S(=O)(=O)c1ccc(C(=O)N2CCN(c3ccccc3Cl)CC2)cc1` it is -14.5% (inactive).
`Cc1[nH]c2ccccc2c1C(=O)C(C)Sc1nnc(C2CC2)o1` (stereo not drawn): the Potency is 7.31 µM (active).
Consider `CN(C(=O)COc1ncnc2c1cnn2-c1ccccc1)C1CCCCC1`, for which the Potency was 9.2 µM (active).
With `Cn1c(C(=O)NCCCN2CCN(c3cccc(Cl)c3)CC2)cc2c(=O)n(C)c3ccccc3c21`, the “activity change, negative = cytotoxicity” value is 15.4% (inactive).
Consider `Cc1cccc(C)c1N1CCN(S(=O)(=O)N2CCOCC2)CC1`, for which the Potency was 16.4 µM (active).
As to `CC1CCCC(C)N1C(=O)COC(=O)c1ccccc1C(=O)c1ccccc1` (stereo not drawn), the “activity change, negative = cytotoxicity” value is -3.83% (inactive).
`Cn1nc(C(F)(F)F)c(C(=O)Nc2cccc(C(F)(F)F)c2)c1SCc1ccc(Cl)cc1`: the Potency was 18.4 µM (active).
For `COc1ccc(-c2coc3c(C(=O)NC(C)C)cccc23)c(C)c1`, the “activity change, negative = cytotoxicity” value was -5.97% (inactive).
Consider `O=C1c2ccccc2C(=O)N1CCCCCCN1C(=O)c2ccccc2C1=O`, for which the “activity change, negative = cytotoxicity” value was -1.54% (inactive).
Same read-out and setting: the figure for `CCc1nc2c(OCCC3CCCCC3)cccn2c1N(C)C(=O)c1ccco1` is 0.295% (inactive).
On the same count and under the same terms, next, `Cn1c(=O)c2c(n3c4ccccc4nc13)NC(=O)CC2c1cccc(Cl)c1` (stereo not drawn): 1.02% (inactive); `CCCCCNC(=O)C(c1ccc(OC)cc1)n1c(=O)c(-c2ccccc2)nc2ccccc21` (stereo not drawn): -20.4% (inactive); `CCCSc1nc2sc3c(c2c(=O)n1-c1cccc(Br)c1)CC(C)(C)OC3`: -22.2% (inactive).
As for `Cc1ccc(Oc2cc(NC(=O)CCCn3nc(C)c([N+](=O)[O-])c3C)cc([N+](=O)[O-])c2)cc1`, the Potency is 10.3 µM (active).
Take `COCCNc1nc(Nc2ccccc2Cl)c2sc(-c3ccccc3)cc2n1`: the “activity change, negative = cytotoxicity” value is 1.9% (inactive).
On the same count and under the same terms, next, `COc1ccc(NC(=O)C2(C)Cc3c(-c4cccc(NC(C)=O)c4)ccnc3O2)cc1OC` (stereo not drawn): -7.13% (inactive); `COc1ccc(C(=O)COC(=O)c2c(C)noc2C)cc1Cl`: 3.29% (inactive).
